# Assay results as given in PubChem BioAssay (NCI).
# “And” between values parts separate entries of the source, which are not always exact repeats. Equal values may be shown once. About 83,000 compounds went through this panel and 20% of them were active in at least one assay; those are over-represented in the sample as a whole.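 Negative percent growth values reflect cell death: -40 means 40% of the cells present at the start died, and -100 means all died.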 The source made the active and inactive calls. The calls were made as follows: active = growth percent below 10; inactive = the rest.
# What was measured:
# Experiment in all cases: NCI-60 one-dose screen, 48 h (100 = growth as untreated, 0 = no growth, -100 = all killed)
# Settings in all cases: 10 µM unless noted
# HCT-15 colon = test system: HCT-15 colon
# HT29 colon = test system: HT29 colon
# SNB-75 CNS = test system: SNB-75 CNS
# SNB-19 CNS = test system: SNB-19 CNS
# U251 CNS = test system: U251 CNS
# PC-3 prostate = test system: PC-3 prostate
# SK-MEL-5 melanoma = test system: SK-MEL-5 melanoma
# UACC-62 melanoma = test system: UACC-62 melanoma
# LOX IMVI melanoma = test system: LOX IMVI melanoma
# SK-MEL-28 melanoma = test system: SK-MEL-28 melanoma
SMILES,growth (HCT-15 colon),growth (HT29 colon),growth (SNB-75 CNS),growth (SNB-19 CNS),growth (U251 CNS),growth (PC-3 prostate),growth (SK-MEL-5 melanoma),growth (UACC-62 melanoma),growth (LOX IMVI melanoma),growth (SK-MEL-28 melanoma)
C#CCOCC1CN(C)C(=O)O1 (stereo not given),98.1% (inactive),99.5% (inactive),98.5% (inactive),107% (inactive),103% (inactive),109% (inactive),114% (inactive),112% (inactive),105% (inactive),110% (inactive)
O=C(/C=C/c1ccccc1)c1cccs1,95.1% (inactive) and 95.5% (inactive),99.8% (inactive) and 90.7% (inactive),102% (inactive) and 97.3% (inactive),93.6% (inactive) and 104% (inactive),80.8% (inactive) and 85.9% (inactive),90.8% (inactive) and 103% (inactive),101% (inactive) and 100% (inactive),92.9% (inactive) and 99.6% (inactive),82.1% (inactive) and 64.5% (inactive),111% (inactive) and 105% (inactive)
Cn1cc(-c2nc3c(F)cc4[nH]ncc4c3c3c2CCCC3)c(C(F)F)n1,66.6% (inactive),68.4% (inactive),57.6% (inactive),71.2% (inactive),80.5% (inactive),29% (inactive),65.4% (inactive),51.9% (inactive),62.6% (inactive),80.8% (inactive)
CCOC(=O)CCCn1c(-c2ccccc2)cc(-c2ccccc2)c(C#N)c1=O,82.3% (inactive),88.1% (inactive),71.2% (inactive),93.5% (inactive),98.7% (inactive),63.8% (inactive),92.7% (inactive),59% (inactive),84.7% (inactive),88.7% (inactive)
C/C=C(/C)C(=O)O[C@@H]1CC(C)(C)CC2C34OC(=O)[C@@]21CC[C@@]3(C)[C@]1(C)CCC2C(C)(C)C(=O)CC[C@]2(C)C1C[C@@H]4Cl (stereo not given in full),99.3% (inactive),98% (inactive),76% (inactive),92% (inactive),92.1% (inactive),80.4% (inactive),98.4% (inactive),85.3% (inactive),94.1% (inactive),102% (inactive)
CCCCCCCCCCCCCCCC[N+](C)(C)CCN(Cc1ccc(OC)cc1)c1ncccn1,74.4% (inactive) and 94.5% (inactive),-100% (active) and 18.2% (inactive),51.9% (inactive) and 13% (inactive),-48.7% (active) and 41.9% (inactive),-82.5% (active) and 29.2% (inactive),-78% (active) and 15.4% (inactive),8.82% (active) and 39.8% (inactive),-39.6% (active) and 19% (inactive),-76.8% (active) and 23.8% (inactive),33.3% (inactive) and 52.9% (inactive)
COc1ccc(-c2ccccc2)cc1-c1c(Nc2cc(Cl)cc(Cl)c2O)c(=O)c1=O,10.2% (inactive),44.6% (inactive),-8.42% (active),10.9% (inactive),6.59% (active),12.5% (inactive),-40.7% (active),10.6% (inactive),7.28% (active),20% (inactive)
N#C/C(=C\c1ccccc1Cl)c1cc2ccccc2[nH]1,81.4% (inactive),97.7% (inactive),83% (inactive),93.1% (inactive),85.8% (inactive),80.5% (inactive),85.9% (inactive),76.5% (inactive),92.4% (inactive),99% (inactive)
COc1ccc(Nc2ncnc3ccc(-c4cncc(NS(C)(=O)=O)c4)cc23)cc1Cl,63.3% (inactive),23.1% (inactive),26.7% (inactive),42.2% (inactive),12% (inactive),30% (inactive),-60.5% (active),31.8% (inactive),15.7% (inactive),42.4% (inactive)
COc1ccc(/C=C/C(=O)c2cc3c(N)c(C(=O)Nc4ccccc4)sc3nc2C)cc1,5.97% (active),-3.68% (active),11.9% (inactive),1.78% (active),1.52% (active),17.1% (inactive),4.63% (active),22.9% (inactive),2.65% (active),52% (inactive)
COc1ccc(-c2[nH]c3ccccc3c2-c2ccc(OC)cc2)cc1,39.8% (inactive),29.8% (inactive),31.5% (inactive),53.6% (inactive),44% (inactive),47.5% (inactive),58.1% (inactive),56.7% (inactive),46.3% (inactive),51.4% (inactive)
O=C(Nc1ccc2ccccc2c1)c1cc2ccccc2cc1O,85.9% (inactive),98.9% (inactive),103% (inactive),97.9% (inactive),87.2% (inactive),78% (inactive),86.7% (inactive),72.5% (inactive),94.4% (inactive),89.1% (inactive)
COc1cc(N=Nc2ccc(O)c3ncccc23)c2ncccc2c1,27.5% (inactive),44.5% (inactive),41.9% (inactive),47.6% (inactive),16.5% (inactive),32.4% (inactive),43.1% (inactive),6.71% (active),4.79% (active),42% (inactive)
COC(=O)c1nc(-c2ccc(C)cc2)oc1Sc1ccc(C)cc1,86.8% (inactive),102% (inactive),79.3% (inactive),101% (inactive),94.3% (inactive),78.4% (inactive),105% (inactive),76.9% (inactive),93.5% (inactive),106% (inactive)
COCCn1cc(-c2nc(-c3cn(CCOC)c4ncccc34)cs2)c2ccccc21,18.1% (inactive),89.5% (inactive),64.6% (inactive),71.1% (inactive),72.8% (inactive),73.1% (inactive),7.97% (active),87.1% (inactive),86.1% (inactive),105% (inactive)
O=C1/C(=C/c2ccc(F)c(F)c2)CN(C(=O)C(Cl)Cl)C/C1=C\c1ccc(F)c(F)c1,-74.9% (active),-26.6% (active),-84.7% (active),-93.1% (active),-99.3% (active),-85.2% (active),-95.3% (active),-85.2% (active),-90.1% (active),-92.6% (active)
CC(Sc1ccccc1)C(=O)O (stereo not given),100% (inactive),99.3% (inactive),91.6% (inactive),94.5% (inactive),91.1% (inactive),103% (inactive),106% (inactive),94.5% (inactive),95.6% (inactive),106% (inactive)
CC/C=C\C/C=C\C[C@H](O)C/C=C1/C(=O)C=C[C@@H]1C/C=C\CCCC(=O)OC,-25.8% (active),-25.4% (active),53.3% (inactive),20.2% (inactive),-73.3% (active),-36.6% (active),-94.9% (active),-56% (active),-80.5% (active),-38% (active)
CCCCCCNC(=O)Oc1ccc(/C(=C(/CC)Cc2ccccc2)c2ccc(OCCCN(C)C)cc2)cc1,14.7% (inactive),18.9% (inactive),68.4% (inactive),88.3% (inactive),60.4% (inactive),73.2% (inactive),87.7% (inactive),94.9% (inactive),-15% (active),101% (inactive)
CCCc1cc(C(N)=S)ccn1,102% (inactive),97.6% (inactive),103% (inactive),115% (inactive),103% (inactive),98.3% (inactive),107% (inactive),108% (inactive),96.7% (inactive),116% (inactive)
O=[N+]([O-])c1ccc2[nH]c3nccc(NCc4cccc(Cl)c4)c3c2c1,83.2% (inactive),76.3% (inactive),7.78% (active),53.3% (inactive),43.1% (inactive),67.5% (inactive),83.7% (inactive),82.2% (inactive),81.4% (inactive),101% (inactive)
Nc1c(C(=O)Nc2ccncc2)sc2nc3c(cc12)CCCCCCCC3,-82.2% (active),-92.6% (active),-96.2% (active),-77.1% (active),-89.2% (active),-18.9% (active),-96.1% (active),-94.9% (active),-84.7% (active),-91.4% (active)
CC1(Cc2ccccc2)CC2=C(C(=O)O1)C(c1ccccc1)NC(=O)N2 (stereo not given),106% (inactive),96.8% (inactive),79.3% (inactive),89.4% (inactive),104% (inactive),92% (inactive),95% (inactive),91.5% (inactive),95.3% (inactive),116% (inactive)
COc1ccc(/C=C/C(=O)c2cc3c(N)c(C(=O)Nc4ccccc4Cl)sc3nc2C)cc1,54.2% (inactive),39.2% (inactive),-6.43% (active),44.7% (inactive),31.7% (inactive),59.2% (inactive),-56.1% (active),-1.92% (active),48.2% (inactive),42% (inactive)
O=C(CN1C(=O)S/C(=C\C(Cl)=C\c2ccccc2)C1=O)NCCCn1ccnc1,1.15% (active),10.5% (inactive),32% (inactive),57.5% (inactive),45.6% (inactive),45.8% (inactive),64.1% (inactive),18.8% (inactive),-52.3% (active),12.4% (inactive)
